Measured potencies and affinities stand elsewhere. A number with no mark means an inactive call. How the calls were made is not given here.

Experimental findings from PubChem BioAssay AID1650 (Southern Research Specialized Biocontainment Screening …, 2009) are described below.

The assay is described as follows: host cell cytotoxicity of antiviral hits, dose response, cytotoxicity control for West Nile virus antiviral project, secondary assay (AID 1650). Particulars: Mammalian host cell viability, cytotoxicity counter-screen; series mostly up to 10 µM; viability: at the top concentration. For orientation: Counterscreens check selectivity or assay interference.
One may read the viability as a read-out of living cells in per cent, often relative to untreated cells. Regarding `CSc1cccc(NC(=S)N(CCCN2CCCC2)Cc2cccn2Cc2ccc(Cl)cc2)c1`, the “viability” value is 81% [at 20 µM].

`CN1CCN(Cc2nc3ccccc3c(=O)n2Cc2nc(-c3ccccc3F)cs2)CC1`: the “viability” value was 78%.

Consider `O=C(Nc1cccc(Cl)c1)Nc1cc(S(=O)(=O)N2CCCCC2)ccc1Cl`, for which the “viability” value is 70.3% [at 20 µM].

As for `O=C(Nc1ccc(F)c(Cl)c1)Nc1ccc(Cl)cn1`, the “viability” value is 83.2% [at 20 µM].

As for `CCCC12CN3CC(C)(CN(C1)C3c1ccc(OC(C)C)cc1)C2=O` (centres undefined), the “viability” value is 90.3% [at 20 µM].

With `COc1ccc(CNCCC(c2ccc(OC(C)C)cc2)c2ccccc2OC)cc1OC` (centres undefined), the “viability” value was 70.5% [at 20 µM].

As to `CN(C)CCNc1ncnc2c1sc1nc(N3CCCC3)c3c(c12)CC(C)(C)OC3`, the “viability” value is 75.1% [at 20 µM].

For `CCOC(=O)c1nn(-c2ccccc2)c2nc(-c3ccc(OC)cc3)c(C#N)c(=O)n12`, the “viability” value is 94.6%.

On to `COc1ccc(/C=C2/SC(=S)N(CCC(=O)N3CCN(C)CC3)C2=O)cc1`, for which the “viability” value is 83.4%.

In the case of `CCN(CC)CCNC(=O)C1CCN(S(=O)(=O)c2c(C)noc2/C=C/c2ccccc2F)CC1`, the “viability” value was 84.3%.

For `CCN(CC)CCOC(=O)c1ccc(NC(=O)CCCN2C(=O)S/C(=C/c3ccc(OC)cc3)C2=S)cc1`, the “viability” value was 78.4% [at 20 µM].

For `CCN(CC)CCCNC(=O)c1sc2nc(-c3ccc(F)cc3)cn2c1C`, the “viability” value is 92.1%.

Consider `CCOC(=O)C1(Cc2cccc(OC)c2)CCCN(C(=O)c2ccccc2C)C1` (centres undefined), for which the “viability” value was 80.7%.

For the compound `CCN(CC)CCNC(=O)c1ccc(NC(=O)C2CCN(c3ncnc4sc(C)c(C)c34)CC2)cc1`, the “viability” value is 81.7%.

As for `Cc1cccc(OCC(O)Cn2c(=N)n(CCN3CCCCC3)c3ccccc32)c1` (centres undefined), the “viability” value was 70.1% [at 20 µM].

Regarding `Cc1cccn2c(=O)c3cc(C(=O)NCCN4CCOCC4)c(=N)n(Cc4ccc(F)cc4)c3nc12`, the “viability” value was 74.9%.

On to `O=C(Nc1cccnc1Cl)c1cc(-c2ccc(Cl)cc2)on1`, for which the “viability” value is 86.7% [at 20 µM].

Turning to `CCOc1ccc(/C=C/c2nc(C#N)c(NCCCN(C)C)o2)cc1`, the “viability” value is 83.3%.

`O=C(Nc1ccc(F)cc1)c1nc[nH]c1C(=O)Nc1ccccc1[N+](=O)[O-]`: the “viability” value was 102% [at 20 µM].

For `O=C(Nc1ccc(-n2ccc(C(F)(F)F)n2)cc1)Nc1cccc(Cl)c1`, the “viability” value was 81%.

As for `COc1cc(CNC(C)(C)CO)cc(Br)c1OCc1ccc(Cl)cc1Cl`, the “viability” value is 74.1% [at 20 µM].

As for `CCN(CC)CCNc1ncnc2c1sc1nc(N3CCCC3)c3c(c12)CC(C)(C)OC3`, the “viability” value was 75.2% [at 20 µM].

Regarding `Cc1ccc(CN(Cc2cc3cccc(C)c3[nH]c2=O)C(=S)NCCCN(C)C)cc1`, the “viability” value was 73.8% [at 20 µM].

`CC1CCCN(Cc2c(O)ccc3c(=O)c(-c4nc5ccccc5s4)c(N)oc23)C1` (centres undefined): the “viability” value was 83.4%.

`Cc1ccc(OCC(O)Cn2c(=N)n(CCN3CCCCC3)c3ccccc32)cc1` (centres undefined): the “viability” value is 79.3%.

As to `CCN(CC)CCCNC(=S)N1CCN(c2nc(-c3ccccc3)cs2)CC1`, the “viability” value was 86.9%.

Take `CCc1ccc(-c2cc3c(=O)n(CC(=O)NCCCN4CCN(CC)CC4)nc(C)n3n2)cc1`: the “viability” value is 87.5%.

As to `Cc1oc(-c2ccccc2Cl)[n+]([O-])c1C`, the “viability” value is 90.3% [at 20 µM].

As for `CCN(CC)S(=O)(=O)c1ccc(NC(=O)Cn2cnc3ccccc3c2=O)cc1`, the “viability” value is 92.4%.

Turning to `Cc1nn(CC(=O)NCc2ccc(OC(C)C)cc2)c(=O)c2cc(-c3ccccc3)nn12`, the “viability” value was 89.4% [at 20 µM].

For `COc1ccc(-c2cc(C(=O)c3c(N)n(C)c(=O)n(C)c3=O)c3ccccc3n2)cc1OC`, the “viability” value is 90.8%.

Consider `CCCCCCn1c(SCC(=O)Nc2cc(C)on2)nc2ccccc2c1=O`, for which the “viability” value is 71.4%.

Take `N#Cc1ccc(-c2ccc(F)cc2)nc1Oc1ccc(Cl)c(Cl)c1`: the “viability” value was 79.6%.

As for `C=CCn1c(SCc2csc(-c3ccc(Cl)cc3)n2)nnc1-c1ccccc1OC`, the “viability” value is 73% [at 20 µM].

As for `COc1ccc(Nc2nc3ccccc3nc2C)cc1`, the “viability” value is 80.7%.

Regarding `CN1CCN(C(=O)CCN2C(=O)/C(=C/c3ccc(F)cc3)SC2=S)CC1`, the “viability” value was 75.9%.

As to `O=C(NCCOc1ccccc1Cl)c1ncn[nH]1`, the “viability” value was 96.6% [at 20 µM].

Regarding `CCOC(=O)c1c(CSCc2ccccc2)oc2ccc(O)c(CN(C)C)c12`, the “viability” value was 81.7% [at 20 µM].

Turning to `CCCCc1nc2ccccc2c(N)c1CCC` (tested in a mixture with another compound), the “viability” value is 81.9%.
